Screening results as filed in PubChem.
Compounds with a hit are over-represented: about 7.4% of the library has one in this group of screens.
NPC1 prom act: NPC1 promoter activation | Huh7 NPC1 promoter luciferase reporter, 24 h | Potency, µM (series often up to 9.22 µM), hits mostly activators | 2.4% of 320,000 active | AID 485313; also: nearly all actives have a fitted effect of over 60% in size
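Compounds in DMSO were transferred onto Huh7 NPC1-luciferase reporter cells pre-incubated 2 h; after 24 h at 37 °C, Amplite reagent was dispensed and luminescence recorded 10 min later.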
SMN2 splice up: SMN2 splice variant enhancement; HEK293 SMN2-luciferase splicing reporter, luminescence, 30-36 h; 2.8% of 210,000 active; Potency, µM (titrated, usually from 46.1 µM), usual class: activators; also: nearly all actives have a fitted effect of over 55% in size
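HEK293 cells carry an SMN2 […]–luciferase reporter in which exon 7 inclusion puts luciferase in frame. Cells were plated 10-12 h before compound addition, then incubated 30-36 h at 37C. ONE-Glo luminescence was read; sodium butyrate at 4.5 mM final served as control.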
Rab9 promoter act: Rab9 promoter activation | Potency, µM (titrated, usually from 9.22 µM), most hits filed as activators | 2.8% of 320,000 active | Huh7 Rab9 promoter-luciferase reporter, luminescence, 24 h; also: nearly all actives have a fitted effect of over 60% in size
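Cell-based reporter: Huh7 stable for Rab9 promoter-driven luciferase, plated in reduced-serum medium with 10% FBS at 1500 cells/well, compound-treated 24 h at 37 °C, luminescence read after 10 min reagent.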
ELG1 genotox: genotoxicity induction in ELG1-luciferase HEK293T cells; HEK293T ELG1-luciferase reporter, luminescence, 16 h; Potency, µM (doses to about 46 µM), actives largely listed as activators; 1.3% of 330,000 active; AID 504466; also: nearly all actives have a fitted effect of over 60% in size
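Quantitative HTS format in 1536-well plates. HEK293T ELG1-luciferase reporter cells receive test compound and are incubated 16 hr at 37 °C, 5% CO2; ONE-Glo added, 30 min room temperature, then luminescence read.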
FLuc counter: inhibits or activates purified firefly luciferase, miR-21 counter-screen. 6.9% of 360,000 active. purified FLuc, Km substrates, luminescence inhibition. AID 588342. Potency, µM (doses to about 57.5 µM), most hits filed as inhibitors. P08659; also: nearly all actives have a fitted effect of over 55% in size
Target sequence (P08659 whole entry, looked up): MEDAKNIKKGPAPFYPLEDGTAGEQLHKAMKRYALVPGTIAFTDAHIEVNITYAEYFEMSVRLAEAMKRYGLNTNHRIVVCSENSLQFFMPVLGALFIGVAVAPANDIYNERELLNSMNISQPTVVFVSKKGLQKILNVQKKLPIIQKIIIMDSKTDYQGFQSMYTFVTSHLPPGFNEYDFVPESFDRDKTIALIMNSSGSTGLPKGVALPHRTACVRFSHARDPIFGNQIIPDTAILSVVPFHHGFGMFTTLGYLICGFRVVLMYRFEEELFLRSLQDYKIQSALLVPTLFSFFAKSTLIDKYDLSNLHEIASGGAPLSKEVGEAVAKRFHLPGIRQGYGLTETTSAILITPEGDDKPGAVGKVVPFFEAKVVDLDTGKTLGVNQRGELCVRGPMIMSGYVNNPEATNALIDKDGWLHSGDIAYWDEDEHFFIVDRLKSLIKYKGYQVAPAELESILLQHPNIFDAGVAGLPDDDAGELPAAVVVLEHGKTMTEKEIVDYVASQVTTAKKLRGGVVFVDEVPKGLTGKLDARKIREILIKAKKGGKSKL
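Purified P. pyralis luciferase, 10 nM final, with Km-level 10 uM D-luciferin and 10 uM ATP in 50 mM Tris acetate pH 7.5, 10 mM Mg acetate, 0.01% Tween-20, 0.05% BSA; 6-point qHTS titration about 60 µM downward; luminescence read.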
A number is an active result; - = inactive; ? = inconclusive; . = not tested or not shown; [ ] = remark or other dose. Calls follow the shape of the dose curve; as a rule, active = well fitted curve in the direction sought with a large enough effect; inconclusive = small, poorly fitted or top-dose-only effect, or another doubt; inactive = no such curve, though single readings can be large; an effect the other way counts as inactive or inconclusive.

SMILES	NPC1 prom act	SMN2 splice up	Rab9 promoter act	ELG1 genotox	FLuc counter
Cc1ccc(S(=O)(=O)NCc2ccc(C(=O)N3CCN(c4ccc([N+](=O)[O-])cc4)CC3)cc2)cc1	-	.	-	-	-
O=C(COc1ccc(Cl)cc1)Nc1ccc(Cl)cn1	?	.	?	?	12µM
Cc1noc(/C=C/c2ccccc2F)c1S(=O)(=O)N1CCC(C(=O)N2CCOc3ccccc32)CC1	.	.	.	.	-
O=C(N/N=C/C1CC=CCC1)c1ccc(Cl)cc1O (centres undefined)	-	-	-	-	19µM
O=C(C1CCC(Cn2c(=O)c3sccc3n(Cc3cccc(F)c3)c2=O)CC1)N1CCOCC1 (centres undefined)	.	.	.	.	-
Cc1ccc(NC(=O)Nc2cccc([N+](=O)[O-])c2)cc1F	?	.	-	-	11µM
O=C(CNc1ccc2ccccc2c1)N/N=C/c1cc2ccccc2nc1Cl	-	-	-	-	15µM
COc1cccc(C(=O)N[C@@H](C)C(=O)N2CCC3(CC2)NCCc2[nH]cnc23)c1	-	.	-	-	-
CCC(C(=O)OCc1csc(CC(=O)Nc2ccccc2C)n1)c1ccccc1 (centres undefined)	-	.	-	-	-
CCCCCCN1C=CC(=C2C(=O)c3ccccc3C2=O)C=C1	?	.	0.11µM	0.18µM	0.21µM
Cc1ccc(C(=O)NC(=S)Nc2cccc(-c3nc4ccccc4s3)c2)cc1	-	-	-	?	12µM
CC1=C(C(=O)Nc2ccc(Cl)cc2)C(c2cccs2)n2nc(SCc3cccc(C)c3)nc2N1 (centres undefined)	.	-	.	.	-
Cc1ccc(S(=O)(=O)NCC(=O)N(CC(=O)NCC2CCCO2)Cc2ccc(Cl)cc2)cc1 (centres undefined)	-	.	-	-	-
OCCCNc1ncnc2c1cnn2-c1ccc(Cl)cc1	0.2µM	.	0.28µM	?	1.9µM
O=C(Nc1ccc(F)c(Cl)c1)C1CCN(S(=O)(=O)c2ccc3[nH]c(=O)ccc3c2)CC1	.	.	.	.	-
COc1cc(/C=C2/SC(=S)N(CC3CCCO3)C2=O)ccc1O (centres undefined)	-	-	-	-	10.7µM
CCOC(=O)C1CCCN(C(=O)c2ccc(C)c(NC(=O)c3nsc4ccccc34)c2)C1 (centres undefined)	.	.	.	.	-
CC(/C=N/NC(=O)CSc1n[nH]c(=O)[nH]c1=O)=C\c1ccccc1	-	.	-	-	15µM
CC(C)(C)OC(=O)N/N=C/c1ccc(Br)cc1	?	11µM	1.6µM	?	12µM
Cc1cccc(C(=O)NCC(=O)OCC(=O)N2CCc3ccccc32)c1	-	-	-	-	-
COC(=O)[C@@H]1[C@@H]2C[C@H]3c4[nH]c5cc(OC)ccc5c4CCN3C[C@@H]2C[C@H](OC(=O)/C=C\c2cc(OC)c(OC)c(OC)c2)[C@H]1OC	.	-	.	.	.
Cc1ccc(OCCOc2cccc(Br)c2)c([N+](=O)[O-])n1	?	17.8µM	?	?	?
O=C(O)c1cccc(N2C(=O)c3ccc(Oc4ccc(Cl)cc4)cc3C2=O)c1	-	.	-	-	7.6µM
Cc1ccc(CSC2=Nc3ccccc3C3=NC(CC(=O)NCc4ccco4)C(=O)N23)cc1 (centres undefined)	-	11µM	-	-	?
COc1ccc2oc(C(=O)NCCN3CCOCC3)c(C)c2c1OC	2µM	.	2.2µM	10µM	15µM
SMILES	NPC1 prom act	SMN2 splice up	Rab9 promoter act	ELG1 genotox	FLuc counter
COc1ccc(C(=O)c2sc3nc(-c4ccc(F)cc4)ccc3c2N)cc1	.	-	.	.	-
O=C(CSc1ccc(C(F)(F)F)cn1)Nc1ccccc1	-	.	-	-	-
Cc1ccc2nc(-c3ccc(NC(=O)C4CCCO4)cc3)[nH]c2c1 (centres undefined)	0.28µM	0.56µM	0.32µM	?	0.6µM
Cn1c(CCNC(=O)c2ccccc2)nc2cc(NC(=O)c3ccco3)ccc21	-	-	-	?	?
CCCCC/C=C\C/C=C\C/C=C\C/C=C\CCCCCC(N)=O	.	-	.	.	.
Cc1ccc(CSc2nncn3c2cc2sccc23)cc1	.	.	.	.	-
COc1ccc(/C=C2\CCc3ccccc3C2=O)cc1Cn1nc(C)cc1C	-	-	-	-	13µM
COCCCNC(=S)NNC(=O)c1csc2ccccc12	-	-	-	-	-
O=c1c(Br)c(N2CCCC2)cnn1-c1ccccc1	3.98µM	11.2µM	2µM	?	21.3µM
Cc1ccc(OCCNC(=O)c2ccc(COc3ccccc3)o2)cc1	-	.	-	-	-
Cn1c2ccccc2c2c(C(=O)NCC3CCCO3)cn(C3CCCC3)c(=O)c21 (centres undefined)	-	-	-	-	17µM
O=C(Cc1ccc(Cl)c(Cl)c1)OCC(=O)c1ccc[nH]1	-	-	-	-	-
C=CCNC(=O)C1CC2Cn3c(nc4cc(Cl)c(Cl)cc43)C2N1C (centres undefined)	-	.	-	-	-
Nc1nc(-c2ccc3c(c2)CCC(=O)N3)cs1	-	?	-	?	?
CN(C)c1ccc(CNC(=O)c2sc3ncccc3c2-n2cccc2)cc1	.	.	.	.	-
O=C(CN(CCc1ccccc1)C(=O)CNS(=O)(=O)c1ccc(F)cc1)NCC1CCCO1 (centres undefined)	-	-	-	-	-
Cc1nnsc1C(=O)N/N=C/c1c(F)cccc1Cl	-	-	-	-	-
Nc1nc(-c2ccc3c(c2)CCO3)cs1	-	10µM	?	-	?
CCCCC(=O)Nc1cc2nn(-c3ccc(OC)cc3)nc2cc1C	?	?	-	?	?
Nc1c(C(=O)N2CCOCC2)sc2nc3c(cc12)CCCC3	0.355µM	.	0.112µM	0.58µM	0.477µM
Cc1cnc(-c2nnc(N(C)C(=O)C3CCCO3)s2)cn1 (centres undefined)	-	-	-	-	-
Cc1ccn2cc(-c3cccc(S(=O)(=O)N4CCCC4)c3)nc2c1	-	.	-	-	12µM
CC(/C=N/NC(=O)Cc1cccs1)=C\c1ccccc1	?	.	3.5µM	?	2.7µM
c1ccc(Sc2cnc3ccccc3n2)cc1	.	-	.	.	21.3µM
O=C(COC(=O)C1CCCCC1)NCCc1ccccc1	-	-	-	-	17µM
SMILES	NPC1 prom act	SMN2 splice up	Rab9 promoter act	ELG1 genotox	FLuc counter
Cc1occc1C(=O)Nc1ccc(Br)cc1F	?	-	3.16µM	?	21.3µM
CCOC(=O)N1CCc2c(sc(NCc3cccs3)c2C(=O)Nc2ccc(OC)cc2OC)C1	.	.	.	.	13µM
CCc1nnc(NC(=O)/C=C/c2cccs2)s1	?	?	3.5µM	23µM	-
COc1cccc(NC(=O)Cn2cc(S(=O)(=O)N3CCCC3)c(S(=O)(=O)N3CCCC3)c2)c1	.	.	.	.	-
O=C(NC(=O)c1ccccc1)C1=C(N2CCCC2)COC1=O	2.2µM	.	1.3µM	?	?
CCOc1ccc(N/C=C/C(=O)c2ccc(C)cc2)c([N+](=O)[O-])c1	1.41µM	?	?	?	1.35µM
COc1ccc(C(=O)Nn2c(SCC(=O)c3ccccc3)nc3ccccc3c2=O)cc1	1.4µM	-	0.56µM	?	6.7µM
Cc1cc(NC(=O)c2ccco2)ccc1-n1cnnn1	?	-	?	?	21µM
COc1ccc(OC)c(-c2csc(NC(=O)Cc3ccccc3OC)n2)c1	-	.	-	-	9.53µM
FC(F)Oc1ccccc1/C=N/Nc1nc2ccccc2o1	?	.	4µM	-	?
CC(C)(C)c1ccc(-c2nc(C#N)c(N3CCC(C(N)=O)CC3)o2)cc1	-	.	-	-	21µM
O=C(COCC(=O)N/N=C/c1ccc(F)cc1)N/N=C/c1ccc(F)cc1	-	-	-	-	8.5µM
CCN(CC(=O)Nc1ccc(NC(C)=O)cc1)C(=O)c1cc2c(s1)CCCCC2	-	.	-	-	-
